# ANO1 activ – activates or potentiates the mouse TMEM16A chloride channel; HEK293 TMEM16A/YFP-H148Q/I152L, iodide quench fluorescence; active compounds read low; Q8BHY3; AID 623877; 0.3% of 340,000 active; B-score at 10 µM;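 active = fluorescence-ratio B-score plate-corrected deviation score at least 3 library SD below zero, with starting fluorescence score within 5 deviations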;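 note: channel opened by trigger with iodide after compound preincubation; score built on the fluorescence ratio of max minus min over baseline; more negative score means more quench and so TMEM16A activation or potentiation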
# CHT allo act – allosterically activates the human high affinity choline transporter | CHT-expressing cells, membrane potential dye, choline EC20; active compounds read high; LV-AA mutant CHT in HEK293 cells | B-score at 10 µM | 0.49% of 310,000 active;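 active = initial fluorescence not abnormally high and integrated response B-score, plate-corrected, over 3 SD above library mean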
# Target sequence (Q9GZV3 whole entry, looked up): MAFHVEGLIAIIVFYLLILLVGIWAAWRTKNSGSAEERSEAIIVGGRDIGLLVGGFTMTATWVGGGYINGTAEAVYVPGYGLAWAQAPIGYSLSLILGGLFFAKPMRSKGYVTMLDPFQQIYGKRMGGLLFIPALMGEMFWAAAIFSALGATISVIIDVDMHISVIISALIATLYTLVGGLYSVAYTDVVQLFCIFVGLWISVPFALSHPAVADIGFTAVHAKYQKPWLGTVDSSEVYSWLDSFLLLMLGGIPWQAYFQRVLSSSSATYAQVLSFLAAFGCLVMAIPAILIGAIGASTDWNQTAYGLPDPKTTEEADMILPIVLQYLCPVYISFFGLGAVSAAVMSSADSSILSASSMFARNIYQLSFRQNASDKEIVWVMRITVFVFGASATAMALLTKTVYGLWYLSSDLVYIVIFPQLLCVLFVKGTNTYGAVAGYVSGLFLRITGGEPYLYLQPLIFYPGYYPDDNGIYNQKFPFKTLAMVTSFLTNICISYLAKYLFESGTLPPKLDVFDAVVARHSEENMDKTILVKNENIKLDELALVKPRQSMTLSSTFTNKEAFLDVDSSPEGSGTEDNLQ
# ANO1 block – blocks the mouse calcium-activated chloride channel TMEM16A. HEK293 TMEM16A/YFP iodide influx fluorescence, ionomycin. normalized B-score (activity score, 25-100; higher = stronger inhibition) at 10 µM. 1.2% of 310,000 active. AID 588511;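 active = ratio plate-corrected score three or more library SD toward inhibition, starting fluorescence score within five deviations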;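 note: score derived from kinetic fluorescence span divided by baseline fluorescence per well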
# CHT inh – inhibitors of human choline transporter CHT; Q9GZV3; CHT-expressing cells, membrane potential dye, choline response; active compounds read low; B-score at 10 µM; 0.86% of 310,000 active; AID 488975;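 active = B-score over 3 SD under the library average, and starting fluorescence ratio not unusually high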;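 note: choline stimulus applied at its EC90 after an EC20 pre-addition; B-score computed on integrated fluorescence ratio after choline addition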
# CHT act confirm – confirmation of human choline transporter (CHT) activators; 91% of 2,500 active; CHT-expressing cells, membrane potential dye fluorescence (FDSS); % of choline EC20–EC90 response window; HEK293 expressing CHT LV-AA mutant; choline added at its EC20; shares compounds with CHT allo act; activation, % at 10 µM; AID 504833;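 active = primary screen active, with duplicate mean activation above negative control mean plus 3 SD, cut at about 11% in these data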
# HEK293 MP dye – counter-screen for CHT activators: effect in parental HEK293 cells; AID 623908; 62% of 2,500 active; shares compounds with CHT allo act; membrane potential dye fluorescence (FDSS); measured after EC20 choline addition; ratio readout change at 10 µM, hits read low;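 active = duplicate-averaged ratio beyond 3 SD from buffer wells, up or down, though filed actives are nearly all decreases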
# Hits are given with their value; . = inactive; / = no result given. Sampled rows, rich in hits. Any-hit rate of the full collection: about 2.4%.
SMILES,ANO1 activ,CHT allo act,ANO1 block,CHT inh,CHT act confirm,HEK293 MP dye
O=C(NCCSc1ccccc1)c1cccnc1,.,.,.,.,/,/
CN(C)CCn1c(NCc2ccc3c(c2)OCO3)nc2ccccc21,.,.,.,.,/,/
COc1cc2c(cc1OC)C(c1ccc(Cl)cc1)=NCC2,.,.,.,.,62.5,-78.9
C#CCOCCOCCOCCNc1nc(N2CCOCC2)nc(N2CCN(C(=O)CCCCCCCCCCNC(=O)[C@@H]([C@H](C)CC)n3cc(CCCCCN)nn3)CC2)n1,.,8.42,.,.,.,-32.2
COc1ccc(-c2cn(CCO)c(CCN)n2)cc1,.,.,.,.,/,/
CC[n+]1c(C)sc2c3ccsc3ccc21,.,10,.,.,48,-50
O=C(N/N=C/c1ccco1)c1ccncc1,.,.,.,.,/,/
Cc1ccc(N=C(NOCc2ccc(Cl)cc2Cl)c2nonc2N)c(C)c1,.,8.79,.,.,28.3,.
CC1CCCC(NC(=O)COC(=O)CCC(=O)c2cccs2)C1C (configuration not stated),.,/,/,/,/,/
CCOC(=O)C1CCCN(C(=O)c2cn(-c3ccccc3)nc2-c2cccnc2)C1 (configuration not stated),.,.,.,.,/,/
CN1CCN(c2nc3c(c(=O)n(C)c(=O)n3C)n2CCSc2nnnn2-c2ccccc2)CC1,.,7.25,.,.,52.4,-71
COc1ccc(C)cc1Nc1n[n+](-c2ccccc2)c(-c2cc(OC)c(OC)cc2Br)s1,.,.,.,.,/,/
C[n+]1ccc(/C=C/c2cccs2)cc1,.,.,.,.,61.6,-41.8
O=C(Nc1ccncc1)Nc1ccccn1,.,.,.,.,50,-45
COc1cccc(/C=C2/NC(=O)NC2=O)c1OCC(=O)Nc1ccccc1,.,.,.,.,/,/
COc1ccc(N(C)C(=O)c2oc(=O)c3ccccc3c2-c2ccccc2)c(OC)c1,.,6.33,.,.,33.2,.
N#CC1=C(Nc2ccccc2)SC=C(c2ccc(Cl)c(Cl)c2)N=C1N1CCOCC1,.,.,.,.,40,.
Cc1cc(OCC(=O)NCCCn2ccnc2)c2c(C)c(C)c(=O)oc2c1,.,.,.,.,41,-64
CCN(CC)CCCn1c2c(c(SCC(=O)Nc3cccc4ccccc34)nc1=O)CCC2,.,.,.,.,/,/
CCOC(=O)N1CCN(CCC(=O)Nc2cccc(Cl)c2C)CC1,.,.,.,.,/,/
CSc1nc2ccc(Br)cc2[nH]1,.,.,.,.,/,/
CC(C)(C)C1=Nn2c(nnc2-c2ccccc2F)SC1,.,.,.,.,/,/
Cc1cc(-c2ccccc2)nc2[n+]1CCN2C,.,7.5,.,.,61,-59
O=C(CNC(=O)c1ccc(F)cc1)NCc1ccccn1,.,/,/,/,/,/
CN1C(=O)C(O)(C2COC(C)(C)CC2=O)c2cc(Br)ccc21 (configuration not stated),.,6.8,.,.,.,.
SMILES,ANO1 activ,CHT allo act,ANO1 block,CHT inh,CHT act confirm,HEK293 MP dye
Cc1ccc(S(=O)(=O)N(C)C(C)CCc2ccco2)cc1 (configuration not stated),.,/,/,/,/,/
CCOC(=O)c1cn(CC)c2cc(Cl)c([N+](=O)[O-])cc2c1=O,.,7.5,.,.,46,-49
O=C(Nc1nnc(C2CC2)s1)c1cc(S(=O)(=O)N2CCN(c3ccccc3)CC2)ccc1Cl,.,.,.,.,/,/
OC[C@@H]1[C@@H](c2ccccc2)C(c2ccc(F)cc2)=NN1c1ccccc1,.,/,/,/,/,/
CC1CN(S(=O)(=O)c2cccc(C(=O)OCC(=O)NCc3ccccc3)c2)CC(C)O1 (configuration not stated),.,/,/,/,/,/
Cc1ccc(C)c(N2CCN(C3CCCCC3NS(=O)(=O)c3ccccc3)CC2)c1 (configuration not stated),-6.17,6.33,.,.,16.5,.
CN(C)c1cc(NC(=O)CN2CCOCC2)c2ccccc2n1,.,6.74,.,.,33.2,-44.6

# Screens (PubChem BioAssay)
